The panel holds about 79,000 compounds, 15% with a hit somewhere; the sample as a whole holds those more often. Active and inactive are the calls of the source. Rule as the data show it: active = growth inhibition above about 70%; inactive = the rest.
Experiments:
[1] = NCI Yeast Anticancer Drug Screen. Data for the rad50 strain (AID 155);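 also: 0% = growth of vehicle-only cultures of the same strain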; conditions: S. cerevisiae rad50 strain growth inhibition, hits give high values
How it was run: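 Vehicle-treated cultures provide the reference for the growth inhibition reported for compound-exposed, repair-deficient yeast.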

[2] = NCI Yeast Anticancer Drug Screen. Data for the mec2-1 strain (AID 157); conditions: S. cerevisiae mec2-1 strain, hits give high values
How it was run: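 Using mec2-1 yeast: add compound, measure growth, express inhibition versus vehicle-treated cultures.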

[3] = NCI Yeast Anticancer Drug Screen. Data for the sgs1 mgt1 strain (AID 161);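 also: 0% = growth of cultures given vehicle only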; conditions: S. cerevisiae sgs1 mgt1 strain, hits give high values
How it was run: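 Growth of a repair-deficient yeast mutant was monitored after compound treatment and expressed as inhibition relative to vehicle-treated cultures.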

[4] = NCI Yeast Anticancer Drug Screen. Data for the cln2 rad14 strain (AID 165);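 also: 0% = growth equal to vehicle treated cultures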; conditions: S. cerevisiae cln2 rad14 strain, hits give high values
How it was run: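 Yeast strain cln2 rad14, bearing defects in cell cycle control and DNA repair, serves as the test system; values reflect growth inhibition compared with vehicle.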

[5] = NCI Yeast Anticancer Drug Screen. Data for the bub3 strain (AID 167); conditions: S. cerevisiae bub3 mutant strain, hits give high values
How it was run: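 Mutant yeast screening strain plus compound; vehicle-treated cultures serve as the 0% inhibition reference.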

[6] = NCI Yeast Anticancer Drug Screen. Data for the mlh1 rad18 strain (AID 175); conditions: S. cerevisiae mlh1 rad18 strain growth inhibition, hits give high values
How it was run: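 Steps: expose repair-defective yeast to compound; measure growth; express inhibition against vehicle-treated controls.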

[7] = at 5.0 µM (retest, dose inferred, filed as 0.5)
[8] = at 50.0 µM (retest, dose inferred, filed as 5.0)

Measured: growth inhibition

CCC(CC)(C(=O)Nc1ccc2c(c1)c(=O)c1ccccc1n2C)C(=O)Nc1ccc2c(c1)c(=O)c1ccccc1n2C
active: [1]; [8] 97% | [1]; at 50.0 µM 97% | [2]; [8] 86% | [2]; at 50.0 µM 77.7% | [3]; [8] 71% | [3]; at 50.0 µM 70.8% | [4]; [8] 75% | [4]; at 50.0 µM 73% | [5]; [8] 78% | [6]; [8] 92% | [6]; at 50.0 µM 95.7%
inactive: [1]; [7] 7% | [2]; [7] -3% | [3]; [7] -25% | [4]; [7] -4% | [5]; [7] -10% | [5]; at 50.0 µM 61.2% | [6]; [7] -6%

CNC(=N)c1ccc(NC(=N)c2ccc(NC(=O)c3ccc(C(=O)Nc4ccc(C(=N)Nc5ccc(C(=N)NC)cc5)cc4)cc3)cc2)cc1
active: [1]; [7] 74% | [1]; at 50.0 µM 70.2% | [2]; [7] 81% | [5]; [7] 79% | [5]; [8] 74% | [6]; [7] 87% | [6]; at 50.0 µM 87.5%
inactive: [1]; [8] 54% | [2]; [8] 57% | [2]; at 50.0 µM 51% | [3]; [7] 52% | [3]; [8] 61% | [3]; at 50.0 µM 53.8% | [4]; [7] 47% | [4]; [8] 42% | [4]; at 50.0 µM 11.7% | [5]; at 50.0 µM 46.6% | [6]; [8] 69%

COc1ccccc1NC(=O)CC(=O)N1N=C(C)C(N=Nc2ccc(C(=O)O)cc2)C1=O (stereo unspecified)
inactive: [1]; [7] 2% | [1]; [8] -1% | [1]; at 50.0 µM 0% | [2]; [7] 0% | [2]; [8] -2% | [2]; at 50.0 µM -4% | [3]; [7] -4% | [3]; [8] -20% | [3]; at 50.0 µM 2.65% | [4]; [7] -2% | [4]; [8] 7% | [4]; at 50.0 µM 27.9% | [5]; [7] 1% | [5]; [8] 16% | [5]; at 50.0 µM -1.05% | [6]; [7] 1% | [6]; [8] 1% | [6]; at 50.0 µM 2.3%

O=C(Nc1ccc(F)cc1)ON=C1CCCCC1
active: [1]; [8] 99% | [1]; at 50.0 µM 90.2% | [2]; [8] 100% | [2]; at 50.0 µM 92.3% | [3]; [8] 99% | [3]; at 50.0 µM 91.5% | [4]; [8] 99% | [4]; at 50.0 µM 90.8% | [5]; at 50.0 µM 91.1% | [6]; [8] 99% | [6]; at 50.0 µM 90.4%
inactive: [1]; [7] 56% | [2]; [7] 46% | [3]; [7] 56% | [4]; [7] 33% | [5]; [7] 45% | [5]; [8] 66% | [6]; [7] 69%

CC(C)CC(NC(=O)COc1c(Cl)cc(Cl)c(Cl)c1Cl)C(=O)O (stereo unspecified)
inactive: [1]; [7] 0% | [1]; [8] 8% | [1]; at 50.0 µM 13% | [2]; [7] -1% | [2]; [8] 39% | [2]; at 50.0 µM -8.6% | [3]; [7] -1% | [3]; [8] 12% | [3]; at 50.0 µM -32.6% | [4]; [7] 4% | [4]; [8] 19% | [4]; at 50.0 µM 3.35% | [5]; [7] 5% | [5]; [8] 10% | [5]; at 50.0 µM 1% | [6]; [7] -2% | [6]; [8] 12% | [6]; at 50.0 µM 25.9%

COC(=O)c1n[nH]c(C)c1N=NN1CCC(C(N)=O)CC1
inactive: [1]; [7] 30% | [2]; [7] -8% | [3]; [7] -13% | [4]; [7] -1% | [5]; [7] -5% | [6]; [7] 36%
active: [1]; [8] 98% | [1]; at 50.0 µM 98.3% | [2]; [8] 99% | [2]; at 50.0 µM 99.2% | [3]; [8] 99% | [3]; at 50.0 µM 98.8% | [4]; [8] 99% | [4]; at 50.0 µM 97.8% | [5]; [8] 98% | [5]; at 50.0 µM 98.2% | [6]; [8] 99% | [6]; at 50.0 µM 99.2%

O=[N+]([O-])c1ccc(N/N=C/COCCO)c([N+](=O)[O-])c1
active: [5]; at 50.0 µM 73.6%
inactive: [1]; [7] 2% | [1]; [8] 20% | [1]; at 50.0 µM 37.4% | [2]; [7] 9% | [2]; [8] 11% | [2]; at 50.0 µM 11.8% | [3]; [7] 0% | [3]; [8] 62% | [3]; at 50.0 µM 23.1% | [4]; [7] 4% | [4]; [8] 2% | [4]; at 50.0 µM -24.2% | [5]; [7] -1% | [5]; [8] 14% | [6]; [7] 1% | [6]; [8] 8% | [6]; at 50.0 µM 62%

— PubChem BioAssay (NCI)
